Assay results: article PMC4336329 (PLoS ONE, 2015)
About 14,000 (4.5%) of roughly 310,000 compounds showed an effect of 50% or more. The effect is printed as a negative number. This excerpt belongs to a sample that is enriched for strong results.

Target: human ether-à-go-go-related gene (hERG) potassium channel (human, UniProt Q12809)
Test: primary screen, population patch clamp on CHO cells stably expressing hERG; higher = less effect of the substance
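Further: peak tail current of the secondary pulse compared with the same well before compound.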

Chain of human ether-à-go-go-related gene (hERG) potassium channel (Q12809 whole entry, looked up): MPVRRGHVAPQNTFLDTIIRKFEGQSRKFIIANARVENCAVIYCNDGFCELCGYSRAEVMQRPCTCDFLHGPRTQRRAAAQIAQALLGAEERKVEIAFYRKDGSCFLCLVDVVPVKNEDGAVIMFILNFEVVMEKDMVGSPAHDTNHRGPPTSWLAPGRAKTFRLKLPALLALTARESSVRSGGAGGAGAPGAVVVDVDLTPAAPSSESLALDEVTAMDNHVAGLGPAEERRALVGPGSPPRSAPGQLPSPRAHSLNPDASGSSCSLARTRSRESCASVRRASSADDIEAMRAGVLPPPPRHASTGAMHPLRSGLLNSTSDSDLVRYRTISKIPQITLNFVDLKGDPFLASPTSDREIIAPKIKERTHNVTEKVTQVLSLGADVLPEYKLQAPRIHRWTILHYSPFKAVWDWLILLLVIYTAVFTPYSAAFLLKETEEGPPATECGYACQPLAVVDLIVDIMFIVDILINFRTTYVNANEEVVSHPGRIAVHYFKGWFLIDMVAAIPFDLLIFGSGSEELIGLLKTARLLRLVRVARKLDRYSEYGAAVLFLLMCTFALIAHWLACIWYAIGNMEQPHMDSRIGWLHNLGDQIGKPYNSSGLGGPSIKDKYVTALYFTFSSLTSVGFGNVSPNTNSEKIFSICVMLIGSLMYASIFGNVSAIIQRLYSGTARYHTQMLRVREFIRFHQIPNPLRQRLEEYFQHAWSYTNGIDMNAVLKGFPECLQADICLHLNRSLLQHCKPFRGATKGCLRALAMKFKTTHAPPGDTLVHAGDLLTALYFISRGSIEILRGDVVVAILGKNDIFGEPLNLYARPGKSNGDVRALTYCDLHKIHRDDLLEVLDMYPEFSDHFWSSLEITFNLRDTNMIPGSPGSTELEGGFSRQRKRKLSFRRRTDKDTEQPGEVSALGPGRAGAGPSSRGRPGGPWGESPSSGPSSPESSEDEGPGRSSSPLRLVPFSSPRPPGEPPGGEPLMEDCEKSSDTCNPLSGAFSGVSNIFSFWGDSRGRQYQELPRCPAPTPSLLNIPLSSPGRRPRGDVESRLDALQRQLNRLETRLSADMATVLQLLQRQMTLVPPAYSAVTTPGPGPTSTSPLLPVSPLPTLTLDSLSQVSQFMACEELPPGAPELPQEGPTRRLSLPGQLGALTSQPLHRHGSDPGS

Structure (SMILES)	hERG current change (%, negative = inhibition) at 10uM
C/C(=N\NC(=O)c1cccc(Br)c1)c1cccc(NC(=O)c2ccc(C)o2)c1	-6.46%
CCOC(=O)C1CCN(CC(O)COc2ccc(C(=O)CC)cc2)CC1.Cl (stereo not drawn)	-68.5%
COc1ccc(-c2nc3ccccc3n2OCC(=O)O)cc1	18.5%
O=C1NC(=O)C(CCc2ccncc2)(Cc2ccc(OCc3ccccc3)cc2)C(=O)N1	11.8%
Clc1ccc(SCCCN2CCCCC2)cc1.O=C(O)C(=O)O	-76%
COC(=O)C1C(=O)CC(C)(O)C(C(=O)OC)C1/C=C/c1ccccc1 (stereo not drawn)	-15.6%
CCCc1cc(=O)oc2cc(C)cc(OC(C)C(=O)NCCCn3ccnc3)c12 (stereo not drawn)	-65.3%
COc1ccc(OC)c(NC2=C(Cl)C(=O)N(Cc3ccccc3)C2=O)c1	5.06%
Cc1ccc(N2CC(C)Cn3c2nc2c3c(=O)[nH]c(=O)n2C)cc1C (stereo not drawn)	-10.9%
CC(C)c1ccc(OCC(=O)N2CCN(C(=O)c3ccco3)CC2)cc1	-49.1%
NC(=O)c1cc([N+](=O)[O-])ccc1NCc1ccccn1	-73.8%
CN(Cc1cn[nH]c1-c1cc2ccccc2o1)CC1CCOCC1	-66.4%
Clc1ccc(SCCCCN2CCOCC2)cc1.O=C(O)C(=O)O	-22.5%
O=C(NNC(=O)c1ccc(S(=O)(=O)N2CCOCC2)cc1)c1ccccc1	17.5%
CC(C)CC(COCc1ccc(Cl)cc1)N1CCN(C(=O)c2ccc(C(F)(F)F)cc2)CCC1=O (stereo not drawn)	-44.5%
Fc1ccc(NC(=S)Nc2ccccc2OC(F)F)cc1Cl	9.18%
COc1ccc(-c2nc3ccc(N4CCN(C)CC4)cc3c(=O)[nH]2)cc1	8.45%
Cc1nn(Cc2cccc(C(=O)Nc3ccn(Cc4ccccc4F)n3)c2)c(C)c1[N+](=O)[O-]	6.24%
Cc1cc(OCC(=O)Nc2ccc(OCc3ccccc3)cc2)nc(C(C)C)n1	3.36%
O=C(CSc1nc(C2CCCCC2)nc2ccccc12)N1CCCC1	-12.6%
O=C(COc1ccc(Cl)cc1)Nc1ccc(C(=O)NCc2cccnc2)cc1	-36.8%
O=C1CC(NS(=O)(=O)c2ccc([N+](=O)[O-])cc2)CN1c1ccc2c(c1)OCCO2 (stereo not drawn)	-1.64%
C=CCN1CCN(C(=O)c2cc3c(s2)CCCC3)CC1	-19.3%

Structure (SMILES)	hERG current change (%, negative = inhibition) at 10uM
O=C(NCCC1=CCCCC1)c1c(O)nc2ccccn2c1=O	0.215%
CCNC(=O)CSc1nc2cc([N+](=O)[O-])ccc2n1-c1cccc(C(F)(F)F)c1	-35.8%
CCc1ccccc1NC(=O)C/C(C)=N/NC(=O)COc1ccccc1C	9.02%
COc1ccccc1-c1c(C)nn2c(N3CCOCC3)cc(C)nc12	2.71%
COc1ccc(N2CCN(C(=O)CNC(=O)Cc3ccc(Cl)cc3)CC2)cc1	-8.38%
COc1cccc(CN2CCN(Cc3ccc4c(c3)OCCO4)CC2CCO)c1 (stereo not drawn)	-7.1%
Cc1c(C(=O)N2CC(C)OC(C)C2)sc2nc(-c3ccc(F)cc3)cn12 (stereo not drawn)	-38.4%
CCN(CC)CCSc1nnc(Nc2ccccc2)n1-c1ccccc1	-75.9%
O=C(COc1ccc2ccccc2c1)N1CCCC1	-13.3%
COc1cc(CNCCNC(=O)c2nonc2N)ccc1OCc1ccc(Cl)cc1.Cl	-74.4%
CCN(CC)c1ccc(/C=C2\NC(=O)NC2=O)cc1	19.5%
COCC(C)NCc1cc(Br)ccc1OC.O=C(O)C(=O)O (stereo not drawn)	8.73%
Cc1cc(C(=O)O)cc(Br)c1N	4.61%
CCOC(=O)[C@@H]1[C@H]2COc3ccccc3[C@@H]2N2C(=O)N(c3ccccc3)C(=O)[C@@]12C	11.4%
CSc1ccc(C(=O)C2CCCN(Cc3cc4ccccc4[nH]3)C2)cc1 (stereo not drawn)	-48.8%
O=C(/C=C/c1ccccc1[N+](=O)[O-])N1CCOCC1	15.5%
CCOC(=O)CC(=O)CSc1ccc2nnc(-c3ccccc3)n2n1	-71.7%
O=C(CCCOc1ccc(Cl)cc1)Nc1nncs1	-28.9%
Fc1ccc(CNCc2ccc(Br)cc2)cc1	-28.5%
COc1cc(C)cc(CN2CCC(Cc3ccccc3)CC2)c1O	-52.2%
Cc1ccccc1CSc1nnc2ccc(-c3ccncc3)nn12	-20.8%
Cc1cc(C)c(Cn2c(=O)n(CCCC(=O)NCc3ccco3)c(=O)c3sccc32)c(C)c1	6.15%
